# Results: PubChem BioAssay AID771 (SRMLSC, 2007)
# Among all 3,300 compounds or so, about 55 (2%) were called active. This is one part of a sample in which actives are shown more often than they occur.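 How the source made its calls: active means growth inhibition above 90%, meaning viable cell count by imaging cut by more than 90% versus vehicle controls; inactive means growth inhibition below 90%.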
# Assay: HT29 colon tumor cell growth inhibition, primary screen, imaging, high content imaging, 48 h, CellTiter-Glo (AID 771);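 on condensed nuclei: condensed means Hoechst nuclear area under control median minus 1.5 SD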
# Settings: HCS imaging cell count, at 10 µM, stronger effect = higher value; for condensed nuclei: measured here: percent cells with condensed nuclei
# [1] = measured here: ATP CellTiter-Glo viability inhibition
Compound,growth inhibition,growth inhibition [1] [%],condensed nuclei [%]
CCC1(C)Cc2c(sc3c2c(=O)n(C)c2nnc(SCC(=O)c4ccc(Cl)cc4)n32)CO1 (configuration not stated),0.56% (inactive),9.73,13.8
O=C(O)/C=C/c1ccc(O)c(O)c1,-1.98% (inactive),–,2.21
CC1CN(C2CCN(C(=O)c3ccccc3)CC2)CC(C)O1 (configuration not stated),92.5% (active),-44.3,3.65
CCNC(=O)Nn1c(C)nnc1C,-8.98% (inactive),-2.65,1.64
CCCc1cc(NCCCCO)n2c(nc3ccccc32)c1C#N,41.5% (inactive),6.57,2.71
Cc1ccc(-c2nn(C)c(=O)c3ccccc23)cc1CNC(=O)CSc1nc2ccccc2o1,-7.38% (inactive),-4.16,1
CC(=N\O)/C(CN(C)C)=N/O,19.1% (inactive),5.48,2.85
CCOC(=O)NC(Nc1sc2c(c1C(=O)OC)CCN(C)C2)(C(F)(F)F)C(F)(F)F,-25.9% (inactive),15.4,2.15
C=CCOC(=O)C1=C(C)NC(SCC(=O)N(CC)CC)=C(C#N)C1c1ccco1 (configuration not stated),-28.4% (inactive),-41.1,2.96
Cc1cc(CC(=O)O)c(C)cc1CC(=O)O,-42% (inactive),-0.43,2.43
CC1=C(C(=O)Nc2ccccc2)C(c2ccncc2)C(C#N)=C(SCC(=O)NC(C)C)N1 (configuration not stated),38.7% (inactive),0.29,1.77
Cn1c(=NCC(O)COc2ccccc2)sc2ccccc21 (configuration not stated),25.5% (inactive),-13.5,3.63
CCN(CC)C(=O)CSC1=C(C#N)C(c2ccco2)C(C(=O)OCCOC)=C(C)N1 (configuration not stated),25.5% (inactive),20.6,3.61
Cn1c(=O)c2c3c(sc2n2c(SCC(=O)c4ccc(Cl)cc4)nnc12)COC(C)(C)C3,-42.1% (inactive),-20.9,0.75
COC(=O)Nc1nc2ccc(C(=O)c3ccccc3)cc2[nH]1,86.4% (inactive),–,34.6
CC(NC(=O)c1ccc(=O)oc1)c1ccccc1 (configuration not stated),53.4% (inactive),-2.53,5.45
CCn1cc(C(=O)NCc2ccccn2)c(=O)c2cc(F)c(N3CCN(C)CC3)cc21,15.6% (inactive),-1.75,2.93
COc1cccc(NC(=O)CSC2=C(C#N)C(c3ccco3)C3=C(CCCC3=O)N2)c1 (configuration not stated),61% (inactive),34.8,1.16
N#CC1=C(N)NC(SCc2ccc(Cl)cc2)=C(C#N)C12CCCCC2,79.6% (inactive),70.5,17.1
CCOC(=O)C1=C(c2ccccc2)NC(SCC(=O)Nc2ccccc2C)=C(C#N)C1c1ccco1 (configuration not stated),91% (active),75.3,11
CCOC(=O)c1ccccc1OCc1cc(/C=N/n2cncn2)ccc1OC,28.7% (inactive),6.4,3.97
COCCNc1oc(-c2ccc(C)cc2)nc1C#N,11.6% (inactive),-12.3,2.76
COC(=O)c1[nH]c2cc(OC)ccc2c1NC(=O)CN1CCN(c2cccc(C)c2)C(C)C1 (configuration not stated),92.4% (active),75.4,8.77
CCCc1nnc(NC(=O)c2c(O)c3c([nH]c2=O)CCCC3)s1,-9.28% (inactive),-32.6,7.28
CCN1CCN(c2nc3c(C)cccn3c(=O)c2/C=C(\C#N)S(=O)(=O)c2ccccc2)CC1,9.15% (inactive),7.42,2.58
C=CCOC(=O)C1=C(C)NC(SCC(=O)Nc2ccc(C)c(Cl)c2)=C(C#N)C1c1ccco1 (configuration not stated),91.3% (active),45.8,8.14
Clc1ccc(-n2ncc3c(NCc4ccco4)ncnc32)cc1,92.3% (active),76.5,19.6

Compound,growth inhibition,growth inhibition [1] [%],condensed nuclei [%]
CSc1nc2sc3c(c2c(=O)[nH]1)CCC(C)C3 (configuration not stated),25.4% (inactive),10.4,2.48
C/C(=N/n1cnnc1)c1cccnc1,-50.9% (inactive),-4.47,2.16
CN(C)S(=O)(=O)Nc1ccc(NS(=O)(=O)N(C)C)c(S(=O)(=O)c2ccccc2)c1,17.4% (inactive),-14.5,2.1
Cc1ccc2[nH]c3c(NCCN4CCOCC4)ncnc3c2c1,45.8% (inactive),24.8,3.45
CC(NCCc1ccc(O)cc1)C(O)c1ccc(O)cc1 (configuration not stated),-16.3% (inactive),–,2.5
COC(=O)c1cc(Br)c(=O)n(CCc2ccc(F)cc2)c1,43.4% (inactive),17.2,1.12
Oc1ccccc1-c1nc(NCCN2CCOCC2)c2ccccc2n1,83.2% (inactive),73.4,16.5
CC(C)(C)c1ccc(C(O)CCCN2CCC(C(O)(c3ccccc3)c3ccccc3)CC2)cc1 (configuration not stated),98.2% (active),–,36.3
C=CCNc1nc(N2CCOCC2)c(C#N)c2c1CN(C)CC2,-13.1% (inactive),-3.95,0.96
Cc1ccc2[nH]c3c(N4CCCCCC4)ncnc3c2c1,96.6% (active),93,38.1
Cc1c(=O)n(OCc2c(F)cccc2F)c2ccccc2[n+]1[O-],7.92% (inactive),2.47,2.94
CC(C)C1Cc2c(C#N)c(N)sc(=S)c2CO1 (configuration not stated),-17.8% (inactive),-10.1,3.02
CCN(CC)C(=O)c1ccc(O)c(OC)c1,-10.4% (inactive),–,2.13
Fc1ccc2[nH]c3c(N4CCN(C5CCCCC5)CC4)ncnc3c2c1,94% (active),85.4,10.8
Fc1ccc2[nH]c3c(N4CCSCC4)ncnc3c2c1,38.7% (inactive),37.9,4.52
CNCCC(Oc1ccc(C(F)(F)F)cc1)c1ccccc1 (configuration not stated),98.6% (active),–,23.4
C=CCNc1nc(N2CCCCC2)c(C#N)c2c1CN(Cc1ccccc1)CC2,71.7% (inactive),37,2.73
COc1cccc(N2CCN(c3ncnc4c3[nH]c3ccc(F)cc34)CC2C)c1 (configuration not stated),91.7% (active),89.4,4.17
CCCCC(=O)NC(Nc1ccc(C)cn1)(C(=O)OCC)C(F)(F)F (configuration not stated),-56.4% (inactive),-18.7,2.76
CCCc1nc(N2CCOCC2)c(C#N)c2c1CCCC2,24% (inactive),6.89,0.7
CCOc1ccc(Cn2c(O)cc(=O)[nH]c2=O)cc1,-7.52% (inactive),-20.8,1.27
C=CCOC(=O)C1=C(C)NC(SCC(=O)N(CC)CC)=C(C#N)C1c1ccccc1 (configuration not stated),54.1% (inactive),3.16,4.29
Cc1ccc2nc(NCc3ccccc3)[nH]c2c1,87.6% (inactive),67.4,19.4
COc1ccccc1-n1c(=O)c2c3c(sc2n2c(SC(C)C)nnc12)CCC3,-4.74% (inactive),-1.5,3.08
CCCSc1ccc2nc(NC(=O)OC)[nH]c2c1,90.4% (active),–,33.3
Cc1cc(C)nc(NC2=NCC(=O)N2c2cccc(Cl)c2)n1,27.2% (inactive),-9.73,3.28
